Shown are actives, neighbours in structure and some others; about 2.2% of the full set was active somewhere.
KLF5 inhibitor: kruppel-like factor 5 inhibition. inhibition, % at 5 µM. actives 0.23% (n = 290,000). DLD-1 KLF5 promoter-luciferase reporter, luminescence;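 active = inhibition above a per-plate limit of that plate's mean compound inhibition plus 3 SD, cut at about 60% in these data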;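 also: higher means less KLF5 promoter-driven luciferase light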
Ba/F3 V617F tox: loss of viability in JAK2V617F-driven Ba/F3 cells; actives 1.1% (n = 220,000); AID 1446; Ba/F3 EpoR-JAK2V617F viability, ATP luminescence; inhibition, % at 5.6 µM;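 active = inhibition above the campaign mean plus 3 SD over all tested compounds, cut at about 24% in these data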;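 also: cytokine-independent growth of Ba/F3 cells driven by EpoR plus mutant JAK2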
APP transl inh: APP translation inhibition. AID 1285. SH-SY5Y APP 5'UTR-luciferase reporter, luminescence. inhibition, % at 2 µM. actives 0.82% (n = 190,000);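 active = inhibition above a set limit, derived from the sample mean plus 3 SD, cut at about 45% in these data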
IEC-6 tox-1: IEC-6 cytotoxicity, counter-screen for KLF5 inhibitors. actives 0.78% (n = 290,000). luminescence viability. AID 1825. inhibition, % at 5 µM; in the data active = inhibition above about 22%
aSyn UTR inh: MLPCN primary screen, SNCA 5' untranslated region; AID 1813; actives 0.82% (n = 300,000); inhibition, % (tested at 7.5 µM); alpha-synuclein 5'UTR reporter, inhibitor activity; in the data active = inhibition above about 60%;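 also: H4 neuroglioblastoma cells stably carrying SNCA 5'UTR luciferase fusion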
BaF3 parental: reduces parental Ba/F3 cell viability, JAK2V617F counter-screen; inhibition, % at 5.6 µM; AID 1486; CellTiter-Glo ATP luminescence; actives 1.1% (n = 220,000);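 active = inhibition above a per-campaign cutoff, the mean inhibition of all tested compounds plus 3 SD, cut at about 27% in these data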
KLF5 inh confirm: KLF5 inhibition, confirmation assay; shares compounds with KLF5 inhibitor; DLD-1 KLF5 promoter firefly luciferase reporter, luminescence; inhibition, % at 4 µM; actives 79% (n = 610);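 active = inhibition above a set limit taken from the earlier primary screen, cut at about 63% in these data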
IEC-6 tox-2: kills rat IEC-6 cells in KLF5 counter-screen; IEC-6 rat intestinal cells, viability luminescence; inhibition, % at 4 µM; shares compounds with KLF5 inhibitor; actives 56% (n = 610); in the data active = inhibition above about 23%;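 also: cells exposed to compounds for 48 hours before viability read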
Of the large screens only hits and unclear results are named; the others gave an inactive call (follow-up assays come after a bar, where shown).

CSc1nnc(NC(=O)c2ccc3c(c2)OCO3)s1	KLF5 inhibitor 75, aSyn UTR inh 81 (no result: Ba/F3 V617F tox, APP transl inh, BaF3 parental) | KLF5 inh confirm inactive | IEC-6 tox-2 inactive
O=S(=O)(NCCN1CCCC1)c1ccc(C(F)(F)F)cc1	none (no result: Ba/F3 V617F tox, APP transl inh, BaF3 parental)
COc1ccc(C(=O)NNC(=O)c2ccccn2)cc1	KLF5 inhibitor 77.4, IEC-6 tox-1 24.5, aSyn UTR inh 79.0 | KLF5 inh confirm inactive | IEC-6 tox-2 inactive
O=c1c2ccccc2nc(N/N=C/c2ccc(O)cc2)n1O	none
CCOc1ccc(N=Nc2ccc(O)c3ncccc23)cc1	KLF5 inhibitor 65 (no result: Ba/F3 V617F tox, APP transl inh, BaF3 parental) | KLF5 inh confirm inactive | IEC-6 tox-2 inactive
CN(C)c1ccc(Nc2nc(N)c3ccccc3n2)cc1	KLF5 inhibitor 91, aSyn UTR inh 109 (no result: Ba/F3 V617F tox, APP transl inh, BaF3 parental) | KLF5 inh confirm 67 | IEC-6 tox-2 inactive
O=C(O)c1ccc(-c2ccc(-c3ccccc3)cc2)s1	KLF5 inhibitor 90, aSyn UTR inh 64 (no result: Ba/F3 V617F tox, APP transl inh, BaF3 parental) | KLF5 inh confirm 92 | IEC-6 tox-2 inactive
COc1cccc(/C=N/Nc2ncccc2[N+](=O)[O-])c1OC	KLF5 inhibitor 81, aSyn UTR inh 92 (no result: APP transl inh) | KLF5 inh confirm inactive | IEC-6 tox-2 23
Cc1ccc(-c2nc3cnccn3c2Nc2ccc3c(c2)OCO3)o1	none
O=c1cc(-c2ccccc2)[nH]c2ccccc12	KLF5 inhibitor 65, Ba/F3 V617F tox 82, APP transl inh 94, IEC-6 tox-1 84, aSyn UTR inh 68, BaF3 parental 79 | KLF5 inh confirm 83 | IEC-6 tox-2 57
Cn1c2ccccc2c2cc(C(=O)N3CCOCC3)sc21	KLF5 inhibitor 66 | KLF5 inh confirm inactive | IEC-6 tox-2 inactive
CCCCN1C=CC(=C2C(=O)c3ccccc3C2=O)C=C1	KLF5 inhibitor 95, APP transl inh 58, aSyn UTR inh 98 | KLF5 inh confirm inactive | IEC-6 tox-2 inactive
Cc1ccc(NC(=S)NCCN(C2CCCCC2)C2CCCC2)cc1	none
CNc1nc(OC)nc(N(C#N)CN2C(=O)c3ccccc3S2(=O)=O)n1	none
Cc1ccc2c(c1)S/C(=C\c1cccc[n+]1C)N2CCO	none (no result: Ba/F3 V617F tox, APP transl inh, BaF3 parental)
CCCC(=O)NC(c1ccco1)c1cc([N+](=O)[O-])c2cccnc2c1O (stereo not drawn)	none
CCOC(=O)c1nn(-c2ccccc2)cc1O	none (no result: APP transl inh)
Cc1ccc(NC(=O)c2cc(C)n(-c3cccc(C)c3)c2C)cc1	KLF5 inhibitor 78 | KLF5 inh confirm 89 | IEC-6 tox-2 inactive
COc1ccc(NC(=O)CNC(=O)c2nn(-c3ccc(OC)c(Cl)c3)c(=O)c3ccccc23)c(OC)c1	none (no result: Ba/F3 V617F tox, APP transl inh, BaF3 parental)
Cc1cc(C)c2nc(NC(=O)[C@@H](NC(=O)c3cccc(S(=O)(=O)N4CCOCC4)c3)C(C)C)sc2c1	KLF5 inhibitor 74 | KLF5 inh confirm 100 | IEC-6 tox-2 45
O=C(Nc1nnc(-c2ccc(F)cc2)o1)c1cccc([N+](=O)[O-])c1	KLF5 inhibitor 72, IEC-6 tox-1 98 | KLF5 inh confirm inactive | IEC-6 tox-2 inactive
CCOc1ccc(Nc2nc(N)c3ccccc3n2)cc1	KLF5 inhibitor 81, aSyn UTR inh 102 (no result: Ba/F3 V617F tox, APP transl inh, BaF3 parental) | KLF5 inh confirm inactive | IEC-6 tox-2 inactive
COc1ccc(C2CCCN2C(=S)Nc2cccc(Cl)c2C)cc1OC (stereo not drawn)	none
C=CCc1cccc(/C=N/NC(=O)c2ccc3nc[nH]c3c2)c1O	KLF5 inhibitor 62.7 (no result: Ba/F3 V617F tox, APP transl inh, BaF3 parental) | KLF5 inh confirm inactive | IEC-6 tox-2 27.4
O=C(Nc1cccc(C(=O)O)c1)Nc1ccc2c(c1)OCO2	KLF5 inhibitor 96, aSyn UTR inh 99 (no result: Ba/F3 V617F tox, APP transl inh, BaF3 parental) | KLF5 inh confirm 89 | IEC-6 tox-2 inactive
COc1ccc(CN2CCc3ccccc3C2)c(OC)c1	none (no result: APP transl inh)
CC1=Nc2cc(C(=O)NCc3ccco3)ccc2Sc2ccc(C)cc21	KLF5 inhibitor 68, Ba/F3 V617F tox 84, APP transl inh 96, IEC-6 tox-1 80, aSyn UTR inh 101, BaF3 parental 80 | KLF5 inh confirm 83 | IEC-6 tox-2 62
O=[N+]([O-])c1ccc(O)c(/C=N/Nc2ccc(Cl)nn2)c1	KLF5 inhibitor 67, aSyn UTR inh 100 | KLF5 inh confirm 76 | IEC-6 tox-2 38
Cc1nn2cc(-c3ccccc3)nc2[nH]c1=O	none
CCCc1ccc(-c2ccc(/C=C/C(=O)O)cc2)nc1	KLF5 inhibitor 78.9, APP transl inh 46.3, aSyn UTR inh 114.5 | KLF5 inh confirm 82.8 | IEC-6 tox-2 inactive
CCC(CC)NC(=O)Cc1ccccc1[N+](=O)[O-]	none
C=CCOc1ccc(CN(C)C(=O)C2CCCO2)cc1 (stereo not drawn)	none (no result: Ba/F3 V617F tox, APP transl inh, BaF3 parental)
CC1CCC(N(CCCN)Cc2ccco2)CC1C (stereo not drawn)	none
COc1ccc2[nH]c(C(=O)N/N=C/c3ccc(O)cc3O)cc2c1	KLF5 inhibitor 84 (no result: Ba/F3 V617F tox, APP transl inh, BaF3 parental) | KLF5 inh confirm 83 | IEC-6 tox-2 32
Nc1nc(Nc2ccc(Cl)cc2)nc2ccccc12	none
COc1ccc(-n2ncc(C(=O)NC3CC3)c2C2CCN(C(=O)OC(C)(C)C)CC2)cc1	none (no result: Ba/F3 V617F tox, APP transl inh, BaF3 parental)
